# Laboratory results as given in PubChem BioAssay (NCATS).
# Records with an inconclusive call do not appear. Activity calls are given as the source filed them. Calls follow the shape of the dose curve; as a rule, active = well fitted curve in the direction sought with a large enough effect; inconclusive = small, poorly fitted or top-dose-only effect, or another doubt; inactive = no such curve, though single readings can be large; an effect the other way counts as inactive or inconclusive.
# Biological target: Rap guanine nucleotide exchange factor 3 (Homo sapiens) (UniProt O95398)
# Sequence (O95398 whole entry, looked up): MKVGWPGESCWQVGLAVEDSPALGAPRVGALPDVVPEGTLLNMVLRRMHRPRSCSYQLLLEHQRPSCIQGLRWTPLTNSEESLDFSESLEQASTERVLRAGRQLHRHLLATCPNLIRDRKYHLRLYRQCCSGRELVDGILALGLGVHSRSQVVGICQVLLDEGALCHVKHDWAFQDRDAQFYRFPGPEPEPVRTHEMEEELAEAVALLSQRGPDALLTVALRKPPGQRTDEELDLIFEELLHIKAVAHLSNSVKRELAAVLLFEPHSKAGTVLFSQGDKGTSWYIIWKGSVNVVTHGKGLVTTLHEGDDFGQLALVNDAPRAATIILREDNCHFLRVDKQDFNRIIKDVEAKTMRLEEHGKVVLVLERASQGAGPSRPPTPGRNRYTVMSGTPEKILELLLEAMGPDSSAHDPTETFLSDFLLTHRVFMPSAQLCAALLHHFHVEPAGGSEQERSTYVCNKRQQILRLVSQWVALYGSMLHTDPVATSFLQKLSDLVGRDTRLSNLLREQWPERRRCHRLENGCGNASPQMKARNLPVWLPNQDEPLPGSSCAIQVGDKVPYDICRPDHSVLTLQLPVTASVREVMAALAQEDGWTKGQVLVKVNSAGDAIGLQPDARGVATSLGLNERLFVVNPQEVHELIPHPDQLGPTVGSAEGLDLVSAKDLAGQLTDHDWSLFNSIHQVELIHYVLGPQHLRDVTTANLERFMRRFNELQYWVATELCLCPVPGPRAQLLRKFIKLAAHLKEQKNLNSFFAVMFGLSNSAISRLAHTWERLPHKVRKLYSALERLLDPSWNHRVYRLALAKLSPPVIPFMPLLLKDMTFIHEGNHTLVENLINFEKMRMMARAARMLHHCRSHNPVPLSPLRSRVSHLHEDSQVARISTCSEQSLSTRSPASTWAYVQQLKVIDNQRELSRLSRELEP
# Test: Confirmatory qHTS for antagonist of cAMP-regulated guanine nucleotide exchange factor 3 (EPAC1) (AID 1645880); also: nearly all actives have a fitted effect of over 55% in size; also: potency is read from the fitted curve at half-maximal effect;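 as to activity, negative = inhibition: plate controls were DMSO only for no effect and full effect of the ATA control for full effect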
# Conditions: EPAC1 Rap1B-BODIPY-GDP exchange, fluorescence; series mostly up to 115 µM; activity, negative = inhibition: at the top concentration
# Method in brief: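 Released BODIPY-GDP fluoresces less than Rap1-bound BODIPY-GDP; the signal is followed at 480/540 nm at 5-min intervals over 30 min, after 5 min at room temperature. Reactions contain 100 nM EPAC1, 250 nM RAP1B-BODIPY-GDP and 50 uM GDP; results are normalized to ATA and DMSO.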
Compound,"activity, negative = inhibition",Potency
O=S1(=O)CCN2C(Cc3ccc(SC(F)F)cc3)=CSC2=N1,-10.7% (inactive),–
O=S(=O)(NCc1ccccc1)c1ccc(S(=O)(=O)N(Cc2cccs2)CC2CCCO2)cc1 (stereo not given),-19% (inactive),–
CCc1ccc2oc(C(=O)Nc3ccccc3OC)cc(=O)c2c1,-25.6% (inactive),–
CCO/C(C)=N/Oc1cc(OC)cc(OC)c1,-23.2% (inactive),–
Cc1ccc(C(CCN(Cc2ccccc2)C(=O)c2ccco2)c2ccco2)cc1 (stereo not given),–,37.9 µM (active)
CCCc1[nH]nc2c1C(c1cccnc1)C(C#N)=C(N)O2 (stereo not given),-19.2% (inactive),–
CN1C(=O)/C(=C\c2ccc(N(C)C)cc2)OC1=S,-2.71% (inactive),–
COc1cc(OC)nc(Oc2cc(/C=N/O)ccc2OC)n1,-8.06% (inactive),–
COC(=O)C1=CN(c2ccc(F)cc2)C(N)=C(C#N)C1c1cccc(OC)c1OC (stereo not given),-14.8% (inactive),–
O=C1c2cc(O)c(O)cc2OC(c2ccc(O)c(O)c2)C1O (stereo not given),–,42.6 µM (active)
O=C(COc1ccccc1Cl)Nc1cccc(S(=O)(=O)NC2=NCCCCC2)c1,-12.5% (inactive),–
O=C1CC(Cc2ccccc2)C(=O)N1CCc1ccc2c(c1)OCO2 (stereo not given),-16.1% (inactive),–
O=C(NCC1CCCO1)c1ccc(C(=O)NCC2CCCO2)cc1 (stereo not given),-13.8% (inactive),–
COc1cccc(C(c2nnnn2-c2c(C)cccc2C)N2CCN(C/C=C/c3ccccc3)CC2)c1OC (stereo not given),-26% (inactive),–
COc1ccc(CCNC(=O)CCCCCn2c(SCC(N)=O)nc3cc4c(cc3c2=O)OCO4)cc1OC,-17.1% (inactive),–
CCNC(C(=O)c1c[nH]c2c(CC)cccc12)c1ccccc1 (stereo not given),-16.9% (inactive),–
Cc1ccc(CNS(=O)(=O)c2ccc(-n3cnnn3)c(C)c2)cc1,-13.1% (inactive),–
COc1ccc(C2=CC(=O)C[C@H](COCc3ccccc3)N(C(=O)OC(C)(C)C)O2)cc1,-16.2% (inactive),–
O=C(CCC(=O)N1CCSc2ccccc21)NCc1cccc(Cl)c1,-18.4% (inactive),–
Cc1c(C(=O)N2CCCCC2)oc2ccc(Br)cc12,-25% (inactive),–

Compound,"activity, negative = inhibition",Potency
O=C1S/C(=C\c2ccc(O)c([N+](=O)[O-])c2)C(=O)N1c1ccccc1Cl,–,75.7 µM (active)
COc1cc(OC)nc(Oc2cccc(Cl)c2C)n1,-14.2% (inactive),–
O=c1[nH]c(/C=C/c2cccc([N+](=O)[O-])c2)c([N+](=O)[O-])c(=O)[nH]1,–,16.9 µM (active)
CN(C)CCCN(C(=O)COc1ccc(Cl)cc1)c1nc2cc3c(cc2s1)OCCO3,-26.1% (inactive),–
CCn1c(CNC(=O)COC)nc2ccccc21,-5.95% (inactive),–
O=C(O)CCc1ccc(-c2ccccc2)n1-c1cccc(Br)c1,-27.9% (inactive),–
COc1ccccc1CCc1nnc(CCC(=O)N(C)Cc2cccc3ncccc23)o1,-32.3% (inactive),–
COc1cc(/C=C2\SC(=O)N(CC(=O)Nc3cccc(C)c3)C2=O)cc([N+](=O)[O-])c1O,–,19 µM (active)
C=CCn1c(C)cc(C(=O)Cn2ncc(Cl)c(Cl)c2=O)c1C,–,37.9 µM (active)
COc1cc(-c2c(CCO)sc3ccccc23)cc(OC)c1OC,-15.2% (inactive),–
COc1ccc(-c2cc(C(F)(F)F)nc(SCC(=O)NCCc3ccccc3)n2)cc1OC,-25.8% (inactive),–
CN(Cc1ccccc1N1CCCC1)C(=O)c1cc2cc(Cl)ccc2o1,-22.7% (inactive),–
CCOc1c(OC)cccc1C(=O)NCC1(c2ccccc2)CCCC1,-18.8% (inactive),–
O=C(OCc1c(-c2ccccc2)ncc2ccccc12)c1ccccc1C(F)(F)F,-29.1% (inactive),–
CC(C)(C)[C@H](N)C(=O)N[C@H]1CCC2C3CC=C4C[C@@H](O)CC[C@]4(C)C3CC[C@@]21C (stereo not given in full),-12% (inactive),–
COc1ccc(C=NNc2ccc([N+](=O)[O-])cc2S(=O)(=O)Nc2ccccc2C(=O)O)cc1OC,–,25.1 µM (active)
Cc1cccc(C2c3[nH]c4ccccc4c3CCN2Cc2cccn2-c2ncccn2)c1 (stereo not given),-9.8% (inactive),–
COc1ccc(C2c3c(ncn(CCCO)c3=N)Oc3ccc4ccccc4c32)cc1 (stereo not given),-18.8% (inactive),–
CCc1cc(C(=O)c2ccc(OC)cc2)c(NC(=O)CC(C)(C)CC(=O)O)s1,-28.1% (inactive),–
COc1cccc(NC(=O)CN(C)C(=O)CNC(=O)c2ccc(Oc3ccccc3)cc2)c1,-25.3% (inactive),–

# Biological target: Rap guanine nucleotide exchange factor 3 (Homo sapiens) (UniProt O95398)
# Test: Confirmatory qHTS for agonist of cAMP-regulated guanine nucleotide exchange factor 3 (EPAC1) (AID 1645881);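 also: EPAC1 catalysed release of BODIPY-GDP from Rap1B seen as fluorescence loss; 100% = effect of cAMP agonist control; nearly all actives have a fitted effect of over 75% in size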
# Conditions: EPAC1 Rap1B BODIPY-GDP exchange fluorescence; series mostly up to 154 µM; activation: at the top concentration
row,Compound,activation
1,O=S1(=O)CCN2C(Cc3ccc(SC(F)F)cc3)=CSC2=N1,0.455% (inactive)
2,O=S(=O)(NCc1ccccc1)c1ccc(S(=O)(=O)N(Cc2cccs2)CC2CCCO2)cc1 (stereo not given),-3.16% (inactive)
3,CCc1ccc2oc(C(=O)Nc3ccccc3OC)cc(=O)c2c1,-0.272% (inactive)
4,CCO/C(C)=N/Oc1cc(OC)cc(OC)c1,0.285% (inactive)
5,Cc1ccc(C(CCN(Cc2ccccc2)C(=O)c2ccco2)c2ccco2)cc1 (stereo not given),-12.1% (inactive)
6,CCCc1[nH]nc2c1C(c1cccnc1)C(C#N)=C(N)O2 (stereo not given),3.06% (inactive)
7,CN1C(=O)/C(=C\c2ccc(N(C)C)cc2)OC1=S,6.79% (inactive)
8,COc1cc(OC)nc(Oc2cc(/C=N/O)ccc2OC)n1,2.8% (inactive)
9,COC(=O)C1=CN(c2ccc(F)cc2)C(N)=C(C#N)C1c1cccc(OC)c1OC (stereo not given),8.95% (inactive)
10,O=C1c2cc(O)c(O)cc2OC(c2ccc(O)c(O)c2)C1O (stereo not given),-1.09% (inactive)
11,O=C(COc1ccccc1Cl)Nc1cccc(S(=O)(=O)NC2=NCCCCC2)c1,9.18% (inactive)
12,O=C1CC(Cc2ccccc2)C(=O)N1CCc1ccc2c(c1)OCO2 (stereo not given),8.14% (inactive)
13,O=C(NCC1CCCO1)c1ccc(C(=O)NCC2CCCO2)cc1 (stereo not given),1.17% (inactive)
14,COc1cccc(C(c2nnnn2-c2c(C)cccc2C)N2CCN(C/C=C/c3ccccc3)CC2)c1OC (stereo not given),16.6% (inactive)
15,COc1ccc(CCNC(=O)CCCCCn2c(SCC(N)=O)nc3cc4c(cc3c2=O)OCO4)cc1OC,21.3% (inactive)
16,CCNC(C(=O)c1c[nH]c2c(CC)cccc12)c1ccccc1 (stereo not given),11.3% (inactive)
17,Cc1ccc(CNS(=O)(=O)c2ccc(-n3cnnn3)c(C)c2)cc1,4.61% (inactive)
18,COc1ccc(C2=CC(=O)C[C@H](COCc3ccccc3)N(C(=O)OC(C)(C)C)O2)cc1,24.3% (inactive)
19,O=C(CCC(=O)N1CCSc2ccccc21)NCc1cccc(Cl)c1,8.02% (inactive)
20,Cc1c(C(=O)N2CCCCC2)oc2ccc(Br)cc12,11.6% (inactive)

row,Compound,activation
1,O=C1S/C(=C\c2ccc(O)c([N+](=O)[O-])c2)C(=O)N1c1ccccc1Cl,-11.3% (inactive)
2,COc1cc(OC)nc(Oc2cccc(Cl)c2C)n1,10.9% (inactive)
3,O=c1[nH]c(/C=C/c2cccc([N+](=O)[O-])c2)c([N+](=O)[O-])c(=O)[nH]1,3.37% (inactive)
4,CN(C)CCCN(C(=O)COc1ccc(Cl)cc1)c1nc2cc3c(cc2s1)OCCO3,7.93% (inactive)
5,CCn1c(CNC(=O)COC)nc2ccccc21,2.32% (inactive)
6,O=C(O)CCc1ccc(-c2ccccc2)n1-c1cccc(Br)c1,7.19% (inactive)
7,COc1ccccc1CCc1nnc(CCC(=O)N(C)Cc2cccc3ncccc23)o1,-16.5% (inactive)
8,COc1cc(/C=C2\SC(=O)N(CC(=O)Nc3cccc(C)c3)C2=O)cc([N+](=O)[O-])c1O,-8.75% (inactive)
9,C=CCn1c(C)cc(C(=O)Cn2ncc(Cl)c(Cl)c2=O)c1C,-4.61% (inactive)
10,COc1cc(-c2c(CCO)sc3ccccc23)cc(OC)c1OC,6.17% (inactive)
11,COc1ccc(-c2cc(C(F)(F)F)nc(SCC(=O)NCCc3ccccc3)n2)cc1OC,-24% (inactive)
12,CN(Cc1ccccc1N1CCCC1)C(=O)c1cc2cc(Cl)ccc2o1,13.4% (inactive)
13,CCOc1c(OC)cccc1C(=O)NCC1(c2ccccc2)CCCC1,11.5% (inactive)
14,O=C(OCc1c(-c2ccccc2)ncc2ccccc12)c1ccccc1C(F)(F)F,4.96% (inactive)
15,CC(C)(C)[C@H](N)C(=O)N[C@H]1CCC2C3CC=C4C[C@@H](O)CC[C@]4(C)C3CC[C@@]21C (stereo not given in full),6.22% (inactive)
16,COc1ccc(C=NNc2ccc([N+](=O)[O-])cc2S(=O)(=O)Nc2ccccc2C(=O)O)cc1OC,-12.2% (inactive)
17,Cc1cccc(C2c3[nH]c4ccccc4c3CCN2Cc2cccn2-c2ncccn2)c1 (stereo not given),7.1% (inactive)
18,COc1ccc(C2c3c(ncn(CCCO)c3=N)Oc3ccc4ccccc4c32)cc1 (stereo not given),3.99% (inactive)
19,CCc1cc(C(=O)c2ccc(OC)cc2)c(NC(=O)CC(C)(C)CC(=O)O)s1,6.33% (inactive)
20,COc1cccc(NC(=O)CN(C)C(=O)CNC(=O)c2ccc(Oc3ccccc3)cc2)c1,11.9% (inactive)
